Drawing on PubChem BioAssay (NCI), this text covers growth for 9 molecules.

About 83,000 compounds went through this panel and 20% of them were active in at least one assay; those are over-represented in the sample as a whole.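 For each line, cells grew in 96-well plates with the test compound present at a single concentration for 48 hours.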 Values without a mark were called inactive. Activity calls are given as the source filed them. The calls were made as follows: active = growth percent below 10; inactive = the rest.

Among the test systems are RPMI-8226 leukemia; OVCAR-8 ovarian; OVCAR-5 ovarian; OVCAR-4 ovarian; SK-OV-3 ovarian; IGROV1 ovarian; OVCAR-3 ovarian; HS 578T breast; NCI/ADR-RES ovarian; T-47D breast; BT-549 breast; MDA-MB-435 melanoma; SW-620 colon; MCF7 breast; HCT-116 colon; HCC-2998 colon; KM12 colon.
What all share (assay): NCI-60 one-dose screen, 48 h (100 = growth as untreated, 0 = no growth, -100 = all killed)
What all share (conditions): 10 µM unless noted

In the case of `c1csc([C@@H]2C[C@@H]3Cc4ccc5ccccc5c4N2O3)c1`, the growth in the experiment with RPMI-8226 leukemia was 95.5%; in the experiment on OVCAR-8 ovarian it was 96.9%; with OVCAR-5 ovarian, 89.9%; with OVCAR-4 ovarian it was 87.7%; in the experiment on SK-OV-3 ovarian it was 102%; in the experiment with IGROV1 ovarian, 105%. In addition, the growth with OVCAR-3 ovarian was 102%; in the experiment on HS 578T breast, 101%; in the experiment with NCI/ADR-RES ovarian, 97.7%; in the experiment on T-47D breast it was 98.8%; in the experiment on BT-549 breast, 112%; in the experiment with MDA-MB-435 melanoma, 87.1%. Besides, the growth with SW-620 colon was 98.5%; with MCF7 breast, 99.8%; with HCT-116 colon, 101%; with HCC-2998 colon, 105%; with KM12 colon, 103%.

As for `CC[N+](C)(CC)CCCC(C)Nc1ccnc2cc(Cl)ccc12` (stereo not drawn), the growth in the experiment on RPMI-8226 leukemia is 106%; in the experiment with OVCAR-8 ovarian, 100%; with OVCAR-5 ovarian, 119%; with OVCAR-4 ovarian, 112%; with SK-OV-3 ovarian, 111%; in the experiment with IGROV1 ovarian, 110%. The growth in the experiment on OVCAR-3 ovarian is 101%; in the experiment with HS 578T breast, 104%; in the experiment with NCI/ADR-RES ovarian, 112%; in the experiment on T-47D breast it was 101%; with BT-549 breast it was 117%; in the experiment with MDA-MB-435 melanoma it was 108%. Moreover, the growth with SW-620 colon is 106%; in the experiment on MCF7 breast, 96.4%; with HCT-116 colon, 110%; with HCC-2998 colon, 119%; with KM12 colon it was 102%.

Turning to `O=C(COC(=O)[C@H](C[Se][Se]C[C@H](NC(=O)c1ccc(Br)cc1F)C(=O)OCC(=O)c1ccc(F)cc1)NC(=O)c1ccc(Br)cc1F)c1ccc(F)cc1`, the growth in the experiment with RPMI-8226 leukemia is -44.3% (active); with OVCAR-8 ovarian, -100% (active); with OVCAR-5 ovarian it was -68.7% (active); in the experiment on OVCAR-4 ovarian, -95.7% (active); in the experiment on SK-OV-3 ovarian, -81% (active); in the experiment with IGROV1 ovarian, -100% (active). Besides, the growth is -100% (active) in the experiment with OVCAR-3 ovarian; -16% (active) in the experiment on HS 578T breast; -82.8% (active) in the experiment on NCI/ADR-RES ovarian; -67% (active) with T-47D breast; -93% (active) with BT-549 breast; -42.1% (active) in the experiment on MDA-MB-435 melanoma. The growth is -95% (active) with SW-620 colon; -58.4% (active) with MCF7 breast; -72.4% (active) in the experiment on HCT-116 colon; -68.9% (active) with HCC-2998 colon; -99.1% (active) in the experiment on KM12 colon.

With `Cc1nnc(Nc2ccc(NC(=O)Nc3ccc(Cl)cc3)cc2)c2ccccc12`, the growth in the experiment on RPMI-8226 leukemia is -11.9% (active); in the experiment with OVCAR-8 ovarian it was 31.4%; in the experiment with OVCAR-5 ovarian it was 72.8%; in the experiment on OVCAR-4 ovarian, 42.6%; in the experiment with SK-OV-3 ovarian, 66.4%; with IGROV1 ovarian it was 62%. Also, the growth in the experiment on OVCAR-3 ovarian was 44.4%; with HS 578T breast, 3.43% (active); with NCI/ADR-RES ovarian it was 45.1%; in the experiment with T-47D breast, 8.43% (active); in the experiment with BT-549 breast, 11.4%; in the experiment on MDA-MB-435 melanoma, -40% (active). Further, the growth with SW-620 colon is 20.3%; in the experiment with MCF7 breast it was 24.9%; with HCT-116 colon, 7.67% (active); in the experiment on HCC-2998 colon, 40.5%; in the experiment on KM12 colon, 14.1%.

As for `C/C(=C\CCc1ccoc1)CC/C=C(\C)CCCN1CCC(CO)CC1`, the growth in the experiment with RPMI-8226 leukemia was 3.35% (active); with OVCAR-8 ovarian, 77.7%; in the experiment with OVCAR-5 ovarian it was 76.4%; in the experiment with OVCAR-4 ovarian, 52.5%; in the experiment with SK-OV-3 ovarian, 65.1%; in the experiment on IGROV1 ovarian, 67.8%. Besides, the growth is 82.4% in the experiment with OVCAR-3 ovarian; 57.5% in the experiment on HS 578T breast; 73.4% in the experiment with NCI/ADR-RES ovarian; 35.9% with T-47D breast; 54.2% with BT-549 breast; 44.2% in the experiment with MDA-MB-435 melanoma. Also, the growth in the experiment with SW-620 colon is 18.2%; in the experiment with MCF7 breast, 28.9%; in the experiment with HCT-116 colon, 31%; in the experiment with HCC-2998 colon, 46.5%; in the experiment with KM12 colon, 44.6%.

As to `Cn1c(=O)c2c(nc(Br)n2CCC(=O)Nc2ccc(F)cc2)n(C)c1=O`, the growth in the experiment with RPMI-8226 leukemia was 101%; in the experiment with OVCAR-8 ovarian, 100%; in the experiment with OVCAR-5 ovarian, 94.7%; in the experiment on OVCAR-4 ovarian, 114%; in the experiment on SK-OV-3 ovarian it was 83.6%; in the experiment with IGROV1 ovarian it was 107%. For the same molecule, the growth was 125% in the experiment on OVCAR-3 ovarian; 102% with HS 578T breast; 101% in the experiment on NCI/ADR-RES ovarian; 97.3% in the experiment with T-47D breast; 91.8% in the experiment on BT-549 breast; 108% in the experiment on MDA-MB-435 melanoma. Further, the growth with SW-620 colon is 103%; with MCF7 breast, 100%; in the experiment with HCT-116 colon it was 85.5%; with HCC-2998 colon, 103%; in the experiment on KM12 colon, 107%.

Take `O=C(CCc1nnc(Cn2cncn2)o1)c1nc2ccccc2[nH]1`: the growth is 108% with RPMI-8226 leukemia; 107% in the experiment with OVCAR-8 ovarian; 107% in the experiment on OVCAR-5 ovarian; 111% in the experiment on OVCAR-4 ovarian; 116% in the experiment on SK-OV-3 ovarian; 118% with IGROV1 ovarian. The growth in the experiment on OVCAR-3 ovarian is 122%; with HS 578T breast, 127%; in the experiment on NCI/ADR-RES ovarian, 105%; with T-47D breast it was 108%; with BT-549 breast, 112%; with MDA-MB-435 melanoma, 103%. Besides, the growth in the experiment with SW-620 colon was 113%; in the experiment on MCF7 breast it was 91%; in the experiment on HCT-116 colon, 111%; in the experiment on HCC-2998 colon, 112%; in the experiment with KM12 colon, 114%.

As for `Cc1cc(O)c2c(c1)C[C@H]1[C@@H]3CC[C@H]4CC(=O)CC[C@]4(C)[C@H]3CC(=O)[C@]21C`, the growth with RPMI-8226 leukemia is 56.6%; in the experiment with OVCAR-8 ovarian, 97.4%; in the experiment on OVCAR-5 ovarian it was 79.7%; with OVCAR-4 ovarian, 109%; in the experiment with SK-OV-3 ovarian, 114%; with IGROV1 ovarian it was 126%. Moreover, the growth in the experiment on OVCAR-3 ovarian was 98%; with HS 578T breast it was 33%; in the experiment with NCI/ADR-RES ovarian, 83.8%; in the experiment on T-47D breast, 67.9%; in the experiment with BT-549 breast it was 91.4%; in the experiment on MDA-MB-435 melanoma, 91.1%. Also, the growth in the experiment on SW-620 colon is 103%; with MCF7 breast, 95.6%; in the experiment with HCT-116 colon, 77.1%; in the experiment on HCC-2998 colon it was 87.9%; in the experiment with KM12 colon it was 81.2%.

With `O=c1[nH]c(Cl)nc2c1cnn2-c1ccccc1`, the growth with RPMI-8226 leukemia is 51.7%; in the experiment on OVCAR-8 ovarian, 106%; in the experiment with OVCAR-5 ovarian it was 97.2%; in the experiment with OVCAR-4 ovarian, 82.6%; in the experiment on SK-OV-3 ovarian, 110%; in the experiment with IGROV1 ovarian it was 108%. Also, the growth was 93.4% in the experiment on OVCAR-3 ovarian; 93.4% with HS 578T breast; 96.3% in the experiment with NCI/ADR-RES ovarian; 98.4% in the experiment with T-47D breast; 52.9% in the experiment on BT-549 breast; 52.4% with MDA-MB-435 melanoma. Further, the growth with SW-620 colon is 50.6%; with MCF7 breast it was 84.3%; in the experiment on HCT-116 colon, 31%; with HCC-2998 colon it was 91.2%; with KM12 colon, 18.6%.
